Hits are enriched below; roughly 3.1% of the tested compounds scored in any of these assays.
FGF22 binding: binders of human FGF22 protein, primary screen, FGF22 synaptogenesis inhibitor project, biophysical, thermal shift, single point; recombinant FGF22 thermal shift, SYPRO orange fluorescence; percent of sucrose octasulfate shift, DMSO zero; activity (Tm shift, normalised), % at 9.99 µM; actives 1.5% (n = 340,000); AID 651658, 2012;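 active means mean Tm shift, scaled 0 neutral to 100 positive control, at about 1.3% or above, every replicate too, limit read from the data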
Target sequence (Q9HCT0 whole entry, looked up): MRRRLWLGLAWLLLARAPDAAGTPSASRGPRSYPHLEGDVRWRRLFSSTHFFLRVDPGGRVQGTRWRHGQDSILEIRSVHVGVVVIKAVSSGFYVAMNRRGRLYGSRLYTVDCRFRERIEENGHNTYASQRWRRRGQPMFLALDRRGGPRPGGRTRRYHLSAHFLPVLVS
ERAP1 inh: human ERAP1 aminopeptidase inhibitors, primary screen, biochemical, single point, plate reader; inhibition, % at 10.7 µM; AID 652197, 2013; Endoplasmic reticulum aminopeptidase 1 (Homo sapiens), Q9NZ08; actives 0.15% (n = 340,000); recombinant ERAP1, Leu-AMC fluorescence, 60 min;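 active means mean replicate inhibition of at least 30%, or all replicates individually reaching that 30% level; inactive means mean below 30% and not every replicate reaching it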;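 further: 0% = neutral control wells and 100% = L-leucinethiol positive control wells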
Casp6 inh: human caspase-6 inhibitors, primary screen, biochemical, VEID-R110 fluorescence, single point, set 2; actives 0.53% (n = 350,000); purified caspase-6, Z-VEID-R110 cleavage fluorescence; inhibition, % at 12.5 µM; P55212;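 active means mean inhibition across replicates at least about 35%, with every replicate also reaching that limit, limit read from the data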;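 further: 0% = median of neutral control wells and 100% = no fluorescence left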
Target sequence (P55212 24-179 limits assumed): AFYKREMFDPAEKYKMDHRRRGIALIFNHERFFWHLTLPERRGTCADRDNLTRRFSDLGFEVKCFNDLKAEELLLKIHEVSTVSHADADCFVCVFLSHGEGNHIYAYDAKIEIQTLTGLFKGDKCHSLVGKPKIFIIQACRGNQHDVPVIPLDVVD
Target sequence (P55212 194-293 limits assumed): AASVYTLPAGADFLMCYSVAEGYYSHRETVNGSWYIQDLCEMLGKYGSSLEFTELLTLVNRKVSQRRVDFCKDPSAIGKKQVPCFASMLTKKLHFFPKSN
SIRT5 inh: SIRT5 desuccinylase inhibitors, primary screen, biochemical, fluorescence imaging, single point, set 5 | inhibition, % at 15 µM | AID 652115, 2013 | Purified SirT5, succinyl-peptide AMC, trypsin-coupled fluorescence | actives 1.1% (n = 330,000); in the data active means inhibition above about 15%
* hit, by the source's call; x = not tested or not shown; ! = a repeat was not active.

SMILES	FGF22 binding	ERAP1 inh	Casp6 inh	SIRT5 inh
COc1cccc(CN2[C@H](CO)[C@@H](c3ccccc3)C23CN(C(=O)C2CCCC2)C3)c1	x	2.4	0.5	-2.3
C[C@@H]1CN([C@@H](C)CO)S(=O)(=O)c2ccc(C#Cc3ccc(F)cc3)cc2O[C@@H]1CN(C)S(=O)(=O)c1ccc(F)cc1	0.5	0.5	4.7	26.3*
CO[C@@H]1CN(C)C(=O)c2cc(NC(=O)C3CCC3)ccc2OC[C@@H](C)N(CC2CCCCC2)C[C@H]1C	0.0	0.0	-1.4	-6.2
COc1ccc(Cc2nc3c([nH]2)c(=O)n(C)c(=O)n3C)cc1OC	43.5*	2.0	0.3	x
COc1ccc(CN(C)C[C@@H]2OCCCC[C@H](C)Oc3ccc(NC(=O)Nc4ccc5c(c4)OCO5)cc3C(=O)N([C@H](C)CO)C[C@@H]2C)cc1	-0.4	-1.6	0.6	3.5
O=C(NC1CCCC1)N1CC(=O)N2[C@@H](CO)[C@H](c3ccc(-c4cccnc4)cc3)[C@@H]2C1	x	-2.7	-1.5	0.0
O=C(CCc1c[nH]c2ccccc12)Nc1ccc(Nc2ccccc2)cc1	1.4*	-1.3	-0.3	x
CN(C)C(=O)C[C@H]1C=C[C@@H](NC(=O)C2CC2)[C@@H](CO)O1	-0.1	-2.0	1.1	-3.6
O=C(C[C@@H]1CC[C@H](NC(=O)c2ccccc2)[C@H](CO)O1)NCc1ccc(Oc2ccccc2)cc1	-0.2	-4.9	1.2	-3.4
O=C(NC1CCCCC1)C(C1CC1)N1CCc2ccccc2C1 (stereo not given)	0.7	2.0	-5.0	-2.3
COc1ccc(S(=O)(=O)Nc2ccc3c(c2)C(=O)N([C@H](C)CO)C[C@@H](C)[C@H](CN(C)S(=O)(=O)c2ccc(Cl)cc2)OCCCC[C@H](C)O3)cc1	22.7*	-0.6	0.4	20.3*
CCOC(=O)C(NC(=O)CC)(Nc1ccc(S(=O)(=O)Nc2onc(C)c2C)cc1)C(F)(F)F (stereo not given)	x	15.8	4.2	1.0
CC(=O)Nc1ccc(NC(=O)COc2ccc(Br)cc2C)cc1	0.0	1.9	-0.4	15.2*
Cc1ccc(/C=N/NC(=O)c2cc(-c3ccccc3)nc3ccccc23)o1	0.2	-1.3	x	1.8
Cc1c(-c2cccc(NC(=O)c3ccco3)c2)nc2ncccn12	44.3*	-33.0	-2.4	-62.5
COc1ccccc1CNC(=O)C1CCN(S(=O)(=O)c2ccc3nc4c(c(C(=O)O)c3c2)CCCC4)CC1	-0.1	-2.5	49.9*	-0.2
COc1cccc(C#Cc2ccc3c(c2)O[C@@H](CN(C)C(=O)c2ccccn2)[C@@H](C)CN([C@H](C)CO)S3(=O)=O)c1	-0.1	-8.3	0.2	16.0*!
CCNC(=O)C[C@H]1CC[C@H]2[C@@H](COc3ccc(NS(=O)(=O)c4ccccc4C)cc3C(=O)N2C)O1	-0.1	1.2	0.9	18.3*
CCOc1ccc(S(=O)(=O)NCCC(=O)NCCc2ccc(OCC)c(OCC)c2)cc1	-0.1	0.5	1.1	1.2
C=CCS(=O)(=O)N1CCCC(N(C)CCc2ccc(OC)c(OC)c2)C1 (stereo not given)	-0.3	-0.7	-3.5	-0.4
O=C(CCN1CCCCC1)N[C@H]1CC[C@H](CCNS(=O)(=O)c2ccc(F)cc2)O[C@H]1CO	1.1	1.2	5.5	-0.9
COC(=O)C1SCC2C(=O)N(Cc3ccccc3)CC(=O)N21 (stereo not given)	43.1*	0.0	0.3	-0.5
Cc1cc(C)c(NC(=O)CSc2nc3ncc(Br)cc3[nH]2)c(C)c1	-0.3	-1.4	0.8	18.7*
Cn1c(C(=O)N2CCCC(Nc3ccc(F)cc3)C2)cc2ccccc21 (stereo not given)	0.1	3.1	40.8*	0.8
F[B-](F)(F)COCc1ccccc1C#Cc1ccccc1	1.2	3.4	8.6	-3.0
SMILES	FGF22 binding	ERAP1 inh	Casp6 inh	SIRT5 inh
O=C(c1cc(=O)c2ccccc2o1)N1CCN(c2ccccc2F)CC1	0.1	1.7	0.0	3.0
CCN(CC)CCNc1cc(C)nc2c1C(=O)C(=O)C=C2N1CCCCC1	-0.4	0.8	-53.2	-1.2
CC(C)=CCN1CCN(Cc2cn(C(C)C)c3ccccc23)CC1CCO (stereo not given)	0.0	-1.3	-2.2	22.0*
O=C(COc1ccc(-n2ccnc2)cc1)Nc1cccc(F)c1	0.5	-5.4	-4.0	-2.4
N#Cc1cccc(-c2ccc3c(c2)[C@@H]2[C@@H](CCN2S(=O)(=O)c2cccc(F)c2)[C@@H](CO)N3)c1	-0.1	-0.4	-1.1	-0.5
Cc1ccc(/C=N/N=C/c2ccc(C)cc2)cc1	0.1	2.8	-2.0	-3.3
C[C@H](CO)N1C[C@H](C)[C@H](CN(C)Cc2ccc3c(c2)OCO3)Oc2ccc(NC(=O)Nc3ccc(C(F)(F)F)cc3)cc2CC1=O	-0.1	0.0	0.4	-1.2
CSc1ccccc1C(=O)C1CCCN(C(=O)c2cc(C(C)C)no2)C1 (stereo not given)	0.2	18.3	-2.4	2.4
Cn1c(=O)c2nc(-c3ccccc3)c(-c3ccccc3)nc2n(C)c1=O	-0.1	6.1	0.8	0.8
CC(=O)c1cn(Cc2ccccc2)c(=O)[nH]c1=O	43.4*	-1.7	-1.0	-5.0
COc1cccc(CN2[C@@H]3CNC[C@H]2C3c2ccc(-c3cccnc3)cc2)c1 (stereo not given in full)	x	-0.6	-0.3	-0.1
O=C(NC1CC2CCC(C1)N2Cc1ccccc1)c1ccccc1Br (stereo not given)	0.2	-1.3	39.4*	2.0
COCCCNC(=S)N1CCN(c2nc(C)nc3sc4c(c23)CCCC4)CC1	-0.2	-0.3	-0.3	2.6
COC(=O)c1ccc(OCC(O)CN2C(=O)c3ccccc3S2(=O)=O)cc1 (stereo not given)	43.0*	2.4	-0.6	-4.2
O=C(C1CCCC1)N1CC2(C1)[C@H](c1ccccc1)[C@H](CO)N2CC1CCCC1	x	-7.7	1.2	10.9
C[C@@H]1CN([C@@H](C)CO)S(=O)(=O)c2ccc(-c3ccc(F)cc3)cc2O[C@@H]1CN(C)C	-0.1	0.6	-3.5	-2.8
Cc1ccc2nc(N(CCCN(C)C)C(=O)c3ccc4ncsc4c3)sc2c1	-0.1	64.0*	-14.0	-3.5
C[C@H](CO)N1C[C@H](C)[C@H](CN(C)Cc2cccc(F)c2)Oc2ncc(C#C[C@@H](C)O)cc2C1=O	-0.2	-4.7	1.9	24.1*
CC(Sc1nnc(N)s1)C(=O)c1c(N)n(C)c(=O)n(C)c1=O (stereo not given)	-0.2	2.6	4.8	-8.5
CCN1CCN(C(c2cccs2)C(C)NC(=S)Nc2cc(C)ccc2C)CC1 (stereo not given)	0.7	-1.9	-4.4	15.6*
Cc1cc(C(=O)N/N=C/c2ccc[nH]2)n[nH]1	43.3*	-4.9	0.5	2.8
O=C(Nc1ccc(Cl)cc1)N[C@H]1CC[C@@H](CCn2cc(C3(O)CCCC3)nn2)O[C@@H]1CO	0.8	0.2	5.1	2.5
CCNc1nc(NCC)n2c(SCC(=O)Nc3ccc(C)c(C)c3)nnc2n1	0.2	-0.7	36.5*	-0.7
